Experimental data published in PubChem BioAssay AID1851 (National Center for Advancing Translational Sciences (NCATS), 2009).
Several values for one entry are separate records, joined by “and”; a condition that tells them apart may be missing. Equal values may be shown once. Hit rate of the full screen: of about 16,000 compounds, about 5,700 (36%) were called active. Roughly 24% stayed inconclusive and do not appear here. The call rests on the fitted dose curve; in most records, active means well fitted curve in the direction sought with a large enough effect; inconclusive means small, poorly fitted or top-dose-only effect, or effect the other way; inactive means no such curve, though single readings can be large or run the other way. This is one part of the list.

Biological target: Cytochrome P450 1A2 (Homo sapiens) (UniProt P05177)
Experiment: Cytochrome panel assay with activity outcomes
Settings: recombinant CYP, pro-luciferin dealkylation, luminescence, p450-cyp1a2; series mostly up to 57.1 µM
On the % scale 0 is the no-effect control and ±100 the full control effect.

Chain of Cytochrome P450 1A2 (Homo sapiens) (P05177 whole entry, looked up): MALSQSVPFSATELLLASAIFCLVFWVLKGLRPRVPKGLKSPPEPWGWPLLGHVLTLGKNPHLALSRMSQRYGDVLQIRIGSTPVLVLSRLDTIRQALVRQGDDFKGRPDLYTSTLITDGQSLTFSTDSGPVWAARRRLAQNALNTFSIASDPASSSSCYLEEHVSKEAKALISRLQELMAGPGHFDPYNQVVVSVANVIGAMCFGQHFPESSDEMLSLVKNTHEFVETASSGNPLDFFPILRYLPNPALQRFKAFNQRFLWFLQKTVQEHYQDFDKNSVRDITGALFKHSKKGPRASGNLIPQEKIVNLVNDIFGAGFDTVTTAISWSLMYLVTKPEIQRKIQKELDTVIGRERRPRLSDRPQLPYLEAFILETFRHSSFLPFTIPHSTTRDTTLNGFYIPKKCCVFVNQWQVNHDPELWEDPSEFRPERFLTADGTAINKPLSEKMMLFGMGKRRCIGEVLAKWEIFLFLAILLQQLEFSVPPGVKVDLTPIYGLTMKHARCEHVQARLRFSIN

| SMILES | AC50 | activity, negative = inhibition |
| --- | --- | --- |
| Cc1cccc(NC(=O)Cn2c(=O)n3nc(CCn4nc(C)cc4C)nc3c3ccccc32)c1 | inactive | – |
| Cn1c(-c2sc(=S)n(-c3ccccc3)c2N)nc2ccccc21 | 0.708 µM (active) | – |
| C=C1CC[C@H](O)C/C1=C/C=C1\CCC[C@]2(C)[C@H]1CC[C@H]2[C@@H](C)/C=C\[C@@H](C)C(C)C | inactive | – |
| CC(=O)CC(=O)Nc1ccc2ccccc2c1 | 2 µM (active) | – |
| CN1CCN(c2ncnc3ccc(-c4ccccc4Cl)cc23)CC1 | 1.58 µM (active) | – |
| CC1CCCC(NC(=O)CCn2c(=O)oc3ccccc32)C1C (centres undefined) | inactive | – |
| COc1cc(N2CCOCC2)ncn1 | inactive | – |
| CCCNC(=O)OC[C@@H]1O[C@H](c2ccccc2)C=C[C@@H]1Oc1ccc(OC)cc1 | – | -7.29% [at 11.4 µM] (inactive) |
| Clc1ccc(C(c2nnnn2C2CCCC2)N2CCN(Cc3ccncc3)CC2)cc1 (centres undefined) | 10 µM (active) | – |
| COc1ccc2cc1Oc1ccc(cc1)C[C@@H]1c3c(cc(OC)c4c3Oc3cc5c(cc3O4)CCN[C@H]5C2)CCN1C | – | -14.6% [at 11.4 µM] (inactive) |
| Cc1ccc2[nH]c(=O)c(NC(N)=S)nc2c1 | 4.47 µM (active) | – |
| CC1CCN(CCCCOc2ccccc2[N+](=O)[O-])CC1 | inactive | – |
| Fc1ccc(-c2[nH]ncc2-c2nnnn2-c2ccccc2)c(F)c1 | inactive | – |
| O=C(CSc1nc(-c2ccccc2)cs1)N1CCc2ccccc21 | 2.51 µM (active) | – |
| C#CCCCCCCCCCCCCCCCC(=O)O | 6.31 µM (active) | – |
| CN(c1ccc(C(=O)NCC2CCCO2)cc1)S(=O)(=O)c1ccccc1 (centres undefined) | inactive | – |
| CN1CC(c2ccccc2)C2(COc3ccccc3C2=O)C12C(=O)Nc1ccccc12 (centres undefined) | inactive | – |
| O=C1CSC2(CCN(CCCN3c4ccccc4Sc4ccc(Cl)cc43)CC2)N1 | 3.16 µM (active) | – |
| Cc1cc(C)nc(SCCc2cccc[n+]2C)n1 | – | -18.6% [at 2.29 µM] (inactive) |
| Cc1cccc(NC(=O)c2onc3c2CCCC3)c1C | 2.24 µM (active) | – |
| Cc1cc(N=Cc2c(CO)cnc(C)c2O)c(N=Cc2c(CO)cnc(C)c2O)cc1C.[Zn] | – | -10.4% [at 2.29 µM] (inactive) |
| CCOc1cc(/C=C2/SC(=O)N(CC(=O)N3CCc4ccccc4C3)C2=O)ccc1OCC(=O)O | inactive | – |
| CCN(CC)CCCNC(=O)CC1Sc2ccccc2NC1=O (centres undefined) | inactive | – |
| COc1ccc(C(=O)N2CCC3(CCCN(Cc4ccccc4OC)C3)CC2)cc1 | inactive | – |
| c1ccc(SCc2nc3ccccc3[nH]2)cc1 | 11.2 µM (active) | – |

| SMILES | AC50 | activity, negative = inhibition |
| --- | --- | --- |
| COc1ccc(Oc2ncc3nc(-c4cn(C)c5ccccc45)c(=O)n(C)c3n2)cc1 | inactive | – |
| CC1CCCC(n2c(=S)[nH]c3ccccc3c2=O)C1C (centres undefined) | 7.08 µM (active) | – |
| N#CCCn1c(=O)c(-c2cc(F)cc(F)c2)nc2cnc(Oc3ccccc3)nc21 | 2 µM (active) | – |
| O=C1CSC(c2ccccn2)N1c1ccc(Cl)c(Cl)c1 (centres undefined) | 10 µM (active) | – |
| COc1ccc(C=Nc2c(O)ccc3ccccc23)cc1OC | 0.251 µM (active) | – |
| CC(C)=CCC/C(C)=C/CO/N=C1/C[C@@H](O)[C@@H](O)[C@@H]2[C@@H]3C(=O)N(Cc4ccccc4)C(=O)[C@H]3CC[C@H]12 | – | 3.92% [at 11.4 µM] (inactive) |
| Oc1ccccc1C1Nc2cccc3cccc(c23)N1 | 1 µM (active) | – |
| O=C(NCCN1CCN(C(=O)C(c2ccccc2)c2ccccc2)CC1)C(=O)Nc1ccccc1 | inactive | – |
| COC(=O)c1ccc(NC(=O)C2CCCCC2C(=O)O)cc1 (centres undefined) | inactive | – |
| O=C(c1cc(C(F)(F)F)cc(C(F)(F)F)c1)N1CCC2(CC1)CN(Cc1ccccc1)C2 | inactive | – |
| CNc1oc(C)nc1S(=O)(=O)c1ccc(C)cc1 | inactive | – |
| O=S(=O)(/N=C(\Sc1ccccc1)c1ccccc1)c1ccc(Cl)cc1 | 8.91 µM (active) | – |
| Cc1ccccc1NS(=O)(=O)c1ccc2[nH]cc(C(=O)N(C)Cc3ccco3)c(=O)c2c1 | 15.8 µM (active) | – |
| N=C1CCC[C@@H]1C(=S)SCCC(N)=O | 3.16 µM (active) | – |
| COc1ccc2c(c1[N+](=O)[O-])CCC/C2=N/OC(=O)c1ccccc1SC | 0.794 µM (active) | – |
| O=C(c1cc(-c2ccncc2)nc2ccccc12)N1CCN(c2ccc(N3CCOCC3)nn2)CC1 | inactive | – |
| C[N+](C)(N)CCC[N+](C)(C)N | – | -12% [at 11.4 µM] (inactive) |
| CC(C)COc1ccc(C(=O)Nc2scc(-c3ccc(Cl)cc3Cl)c2C(N)=O)cc1 | inactive | – |
| CCOC(=O)[C@@]12C[C@@H]1/C(=N/O)c1ccccc1O2 | 3.98 µM (active) | – |
| O=C(c1ccncc1)N1CCC2(CCCN(Cc3ccncc3)C2)CC1 | 6.31 µM (active) | – |
| O=S(Cc1cc(Oc2ccccc2)nc(-c2ccccc2)n1)c1ccccc1 (centres undefined) | 2.82 µM (active) | – |
| COc1ccc(C(=O)Nc2ccc(Cl)cn2)cc1Cl | 0.631 µM (active) | – |
| O=C(O)c1cccnc1C(=O)O | inactive | – |
| COC(=O)c1ccccc1NC(=O)CSc1nnc(C(CO)NC(=O)c2ccccc2Cl)n1C (centres undefined) | inactive | – |
| COC(=O)N1CCC2(CCCN(Cc3cc(C(F)(F)F)cc(C(F)(F)F)c3)C2)CC1 | inactive | – |

| SMILES | AC50 | activity, negative = inhibition |
| --- | --- | --- |
| CCCCCN(CCCCC)C(=O)[C@H](CCC(=O)O)NC(=O)c1ccc(Cl)c(Cl)c1 | inactive | – |
| Cc1cccc(Oc2coc3cc(OC(=O)c4cc5ccccc5oc4=O)ccc3c2=O)c1 | inactive | – |
| Nc1[nH]n2c(=O)c3c(nc2c1N=Nc1ccccc1)CCCC3 | 5.62 µM (active) | – |
| O=c1cnc2cnc(OCc3ccccc3)nc2n1Cc1ccc(F)cc1 | 12.6 µM (active) | – |
| CS(=O)(=O)Nc1cccc(-c2cncnc2-n2ccnc2)c1 | 15.8 µM (active) | – |
| COc1cccc(-c2nc(NC3CCNCC3)c3ccccc3n2)c1 | 12.6 µM (active) | – |
| Cn1c(=O)c(C(=O)CN2CCOCC2)c(N)n(Cc2ccccc2)c1=O | inactive | – |
| CC(=O)c1cc(NC(=O)c2cccc(C(F)(F)F)c2)c(=O)oc1/C=C/N(C)C | inactive | – |
| COc1cccc(-c2cncnc2NCCc2cnc[nH]2)c1 | 0.398 µM (active) | – |
| C/C=C1\C(=O)C[C@@H]2[C@@H]3CCC4=CC(=O)CC[C@@]4(C)[C@H]3CC[C@@]12C | inactive | – |
| OCCNc1nc2ccccc2[nH]1 | inactive | – |
| Cc1sc2ccccc2[n+]1CCC(=O)O | – | -3.71% [at 11.4 µM] (inactive) |
| COc1ccc(-c2ccc(N)[n+](CCCC(=O)O)n2)cc1 | inactive | – |
| O=C(NCc1ccccc1Cl)c1ccc2c(=O)n(CCCN3CCCC3=O)c(=S)[nH]c2c1 | inactive | – |
| O=C(O)c1cc2ccccc2c(Cc2cc3ccccc3c(C(=O)O)c2O)c1O (tested in a mixture with another compound) | inactive | – |
| O=C(Nc1cccc(F)c1)N1CC2(CCN(C(=O)c3cc(C(F)(F)F)cc(C(F)(F)F)c3)CC2)C1 | inactive | – |
| COc1cccc2c1OC[C@@H](CO)[C@H]2N(C)C(=O)Nc1ccc(Cl)cc1Cl | inactive | – |
| CCN1CCN(C(=O)C2c3cc(OC)c(OC)cc3C(=O)N3CCc4ccccc4C23)CC1 (centres undefined) | inactive | – |
| CCOCCCN1C(=O)CN(C2CCCCCC2)C(=O)C1c1ccc(OC)cc1 (centres undefined) | inactive | – |
| O=C(Nc1ccc2ccccc2c1)[C@H]1C[C@@H]1[C@H](NP(=O)(c1ccccc1)c1ccccc1)c1ccccc1 | 10 µM (active) | – |
| CCn1c(C)cc(/C=C2\NC(=O)N(Cc3ccc(Cl)cc3)C2=O)c1C | 0.355 µM (active) | – |
| O=C(CSc1nnc(-c2ccc(Cl)cc2Cl)n1C1CCCCC1)NC1CCS(=O)(=O)C1 (centres undefined) | inactive | – |
| CSc1ccc(NC(=O)Nc2cc(C)ccn2)cc1 | 0.501 µM (active) | – |
| COc1ccc(CONS(=O)(=O)c2ccc(NC(C)=O)cc2)cc1Cl | 14.1 µM (active) | – |
| COc1ccc(N2CCN(C(=S)Nc3cccc(C)c3)CC2)cc1 | inactive | – |

| SMILES | AC50 | activity, negative = inhibition |
| --- | --- | --- |
| OC[C@@H](O)CN1CCN(c2ccccc2)CC1 | inactive | – |
| COc1ccc(C(=O)Nc2cc(Cl)ccc2OC(=O)c2ccc(OC)cc2)cc1 | 10 µM (active) | – |
| CCCOc1ccc(/C=C/C(=O)Nc2ccc([N+](=O)[O-])cc2C)cc1OC | inactive | – |
| COCC(=O)N1CCC2(CCCN(C(=O)Nc3cccc(F)c3)C2)CC1 | inactive | – |
| CC(C)On1c(SC(C)C)nc2ccccc2c1=O | 2 µM (active) | – |
| CCC(C)(C)n1nnnc1C(c1ccc(C)cc1)N1CCC(C)CC1 (centres undefined) | inactive | – |
| CC(C)(C)c1nnc(NC(=O)c2cc(-c3ccccc3)nc3ccccc23)s1 | inactive | – |
| CCc1ccc2[nH]c(O)c(N=Nc3nc(-c4ccccc4)cs3)c2c1 | 10 µM (active) | – |
| Cc1ccc(S(=O)(=O)O[C@@H]2[C@H]([C@@H]3COC(C)(C)O3)O[C@H]3OC(C)(C)O[C@@H]32)cc1 | – | -15.9% [at 11.4 µM] (inactive) |
| COc1ccc(S(=O)(=O)NCCC(=O)NCc2ccc(F)cc2)cc1 | inactive | – |
| c1ccc2nc(C3=NCCN3)ccc2c1 | 5.01 µM (active) and 794 nM (active) | – |
| COCCNc1nc(-c2ccc(C(=O)N(C)C)cc2)nc2ccccc12 | 20 µM (active) | – |
| COc1cc([C@H]2c3cc4c(cc3[C@@H](O)[C@@H]3COC(=O)[C@H]23)OCO4)cc(OC)c1OC | – | -19.8% [at 25.6 µM] (inactive) |
| CC(=O)NCCNc1nc(-c2ccc(C(=O)N(C)C)cc2)nc2ccccc12 | inactive | – |
| COC(=O)c1ccc(NC(=O)Cn2nc(-c3ccncc3)nc2SCC(=O)Nc2nccs2)cc1 | 11.2 µM (active) | – |
| COc1ccc(OC)c(S(=O)(=O)N2CCC(C(=O)NCCc3ccccc3)CC2)c1 | inactive | – |
| CCCCCOC(=O)c1c(N)n(CCOC)c2nc3ccccc3nc12 | 1 µM (active) | – |
| O=C(c1n[nH]c(=O)c2ccccc12)N1CCN(C2c3ccccc3-c3ccccc32)CC1 | 15.8 µM (active) | – |
| Cc1[nH]nc2nc(SCC(=O)NCC3CCCO3)n(-c3ccc(Br)cc3)c(=N)c12 (centres undefined) | 10 µM (active) | – |
| CN(C)Cc1ccccc1-c1nc(NCc2ccccc2)c2ccccc2n1 | 1.26 µM (active) | – |
| NC(N)=NC[C@@H]1COC2(CCCCC2)O1 | inactive | – |
| COc1ccc(-n2c(C)n[nH]c2=O)cc1 | inactive | – |
| C[C@@H]1/C=C\CC(=O)OC[C@H]2O[C@@H](C=C[C@@H]2O)[C@H](C)/C=C\CC(=O)OC[C@H]2O[C@H]1C=C[C@@H]2O | – | 7.11% [at 11.4 µM] (inactive) |
| COc1ccc(-c2csc(NC(=O)CCn3cnc4ccccc4c3=O)n2)cc1OC | inactive | – |
